Source: PubChem
DT40 TDP1 no CPT: qHTS for Inhibitors of human tyrosyl-DNA phosphodiesterase 1 (TDP1): qHTS in cells in absence of CPT | DT40 Tdp1-/- hTDP1 cells, no CPT, ATP luminescence, 48 h | Potency, µM (doses to about 46.2 µM), actives largely listed as inhibitors | 420,000 tested, 15% active; note: nearly all actives have a fitted effect of over 55% in size
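Growth kinetics read by CellTiter-Glo luminescence after ≥48 hr at 37 °C. Cells: DT40 Tdp1-/- stably carrying human TDP1, 400 per well, compound exposure in the absence of CPT (DMSO vehicle).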
IL-1B inflam inh: inflammasome signaling inhibition, IL-1 beta readout. THP-1 LPS/ATP IL-1B secretion, AlphaLISA, 16 h; stronger effect = lower value. activity change, % at 57.5 µM. 360,000 tested, 4.7% active; in the data active = activity change below about -50%; inconclusive = mostly about -30% to -49%
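THP-1 cells pretreated 1 hr with compounds (up to 57.5 uM final), then stimulated with LPS (250 ng/mL final) plus ATP (1.25 mM final); secreted IL-1B measured by AlphaLISA after 16 hr, decreased signal indicating inhibition.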
DT40 TDP1 CPT: DT40-hTDP1 cell growth loss with CPT; AID 686979; 420,000 tested, 12% active; Potency, µM (highest dose often 46.2 µM), hits mostly inhibitors; chicken DT40 Tdp1-/-;hTDP1 cells + 20 nM CPT, ATP luminescence, 48 h; note: nearly all actives have a fitted effect of over 55% in size
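Chicken DT40 Tdp1-/- cells complemented with human TDP1, 400 cells/well, exposed to compounds plus 20 nM camptothecin for at least 48 h at 37 C; viability read as ATP content by CellTiter-Glo luminescence.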
ELG1 DNA repair: blocks ELG1-dependent DNA repair in HEK293T cells | HEK293T ELG1-luciferase reporter, luminescence, 16 h; DNA damage induced by 5-fluorouridine | Potency, µM (highest dose often 46.1 µM), hits mostly inhibitors | 330,000 tested, 2.3% active; note: nearly all actives have a fitted effect of over 55% in size
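Cells (2,000 per well) received 5-fluorouridine plus test compound or DMSO and were incubated 16 hr at 37 °C, 5% CO2. Luciferase activity was read by luminescence 30 min after ONE-Glo addition; signal suppression marked inhibition of damage-induced ELG1 function.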
HT1080-NT tox: kills 2HG-producing HT-1080-NT fibrosarcoma cells; HT-1080-NT fibrosarcoma viability, CellTiter-Glo ATP luminescence, 48 h; Potency, µM (top dose mostly 46.1 µM), hits mostly cytotoxic; 360,000 tested, 1.6% active;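 note: NT is the 2HG producing partner of a matched IDH1 knockdown line; nearly all actives have a fitted effect of over 55% in size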
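Luminescent CellTiter-Glo readout after 48 hours of compound exposure at 37 degrees C defined viability of HT-1080-NT cells. Activity was normalized to DMSO wells and cell-free media wells; concentration-response curves were fitted and assigned curve classes.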
HT1080 IDH1KD tx: HT-1080 IDH1 knockdown cell toxicity (counter line) | HT-1080 IDH1 knockdown viability, ATP luminescence, 48 h | Potency, µM (titrated, usually from 46.1 µM), actives largely listed as cytotoxic | 360,000 tested, 2% active | AID 686971
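Using the IDH1-knockdown HT-1080 line run in the same batch and compound series as the NT line, viability after 48 h at 37 °C was determined by CellTiter-Glo luminescence and expressed as % activity.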
Hits are given with their value; 0 = inactive; ? = inconclusive; - = no result given; [ ] = dose if it differs, or a comment. The list is not random: actives were taken first. Their share in the collection is about 19%. Unless noted, calls come from the whole dose curve; as a rule, active = well fitted curve in the direction sought with a large enough effect; inconclusive = small, poorly fitted or top-dose-only effect, or another doubt; inactive = no such curve, though single readings can be large; an effect the other way counts as inactive or inconclusive.

SMILES	DT40 TDP1 no CPT	IL-1B inflam inh	DT40 TDP1 CPT	ELG1 DNA repair	HT1080-NT tox	HT1080 IDH1KD tx
Cc1cc(C(=O)COC(=O)c2ccc3c(c2)NC(=O)CS3)c(C)n1CC1CCCO1 (stereo not drawn)	16µM	0	?	?	0	0
COc1ccc(N2Cc3ccc(OC)c(OC)c3C2=O)cc1	0	0	0	?	0	0
CCCC[n+]1c(/C=C/c2ccc(N(C)C)cc2)sc2ccccc21	0.1µM	-	0.025µM	-	-	-
COC(=O)C1=C(C(=O)OC)[C@@H]2N(C)c3ccc(OC)cc3[C@@]23C[C@@H](C(=O)OC)N(S(=O)(=O)c2ccc(OC)cc2)C3=N1	0	0	0	0	0	0
O=C(Nc1ccc(C2CC2(Cl)Cl)cc1)c1ccccc1Br (stereo not drawn)	13µM	?	18.4µM	?	0	0
S=C(Nc1ccccc1Oc1ccccc1)NC1CCCC1	18µM	0	?	?	0	0
COc1ccc(OC)c2sc(NNC(=O)C3COc4ccccc4O3)nc12 (stereo not drawn)	?	0	15µM	?	0	0
COCCNC(=O)c1ccc2c(c1)NC(=O)C(CS(=O)(=O)Cc1ccc(F)cc1Cl)N2 (stereo not drawn)	0	-	0	-	-	-
Cc1ccc2ncccc2c1N	0	0	0	0	0	0
CC(=O)NC(CC(=O)N(C)C1CCCCC1)c1ccccc1 (stereo not drawn)	0	0	0	0	0	0
O=C(N/N=C/C1CC=CCC1)c1cc(-c2cccnc2)nc2ccccc12 (stereo not drawn)	0	0	0	0	0	0
COc1ccc(N(CC(=O)NCCSc2ccccc2)S(=O)(=O)c2ccccc2)c(OC)c1	13µM	0	?	21µM	0	0
CCOc1ccc(CNC(=O)Cn2nc(C)n3cccc3c2=O)cc1	0	-	0	-	-	-
CC1(Cc2cc(Cl)ccc2C(F)(F)F)C(=O)Nc2ccc(-c3ccc(F)c(Cl)c3)cc21 (stereo not drawn)	?	0	?	-	?	0
CCc1ccccc1NC(=O)Nc1cc(C(=O)NCc2ccc(OC)cc2)ccc1N1CCCC1	9.2µM	-	12µM	-	-	-
Cn1c(=O)cc(SCC(=O)NCc2ccc(F)cc2)c2ccc(Cl)cc21	3.3µM	-	2.6µM	-	-	-
CCc1nc2ccc(C(=O)N3CCN(C(=O)c4ccco4)CC3)cn2c1N(C)Cc1cccs1	?	0	?	-	0	0
CCOc1ccc(NS(=O)(=O)c2c(C(=O)N3CCCCCC3)c(C)n(C)c2C)cc1	?	0	?	0	0	0
C=CC[C@H](CC(=O)NCCO)C(=O)NC[C@@H](OC(=O)[C@H](CC=C)CC(=O)OC(C)(C)C)c1ccccc1	?	0	0	0	0	0
Cc1ccc(Cl)cc1N1CCN(C(=O)C2CCN(S(=O)(=O)c3cccnc3)CC2)CC1	4.6µM	0	2.9µM	0	?	?
O=C(O)CCCCN1C(=O)/C(=C\c2ccc(OCc3ccccc3)c(OCc3ccccc3)c2)SC1=S	?	-93	0	0	0	0
CCN1CCSc2ccc(C(=O)NCc3cc(Br)ccc3OC)cc21	?	0	16µM	0	0	0
CC(=O)N1CCCC1c1nc2ccccc2n1Cc1cc(C)ccc1C (stereo not drawn)	23µM	-	23µM	-	-	-
O=C(Nc1ccccc1)N1CCCC2(CCN(C(=O)c3cccc(F)c3)CC2)C1	0	-	0	-	-	-
O=[N+]([O-])c1cc(/C=N/N2CCCCC2)ccc1Cl	?	0	0	?	0	0
SMILES	DT40 TDP1 no CPT	IL-1B inflam inh	DT40 TDP1 CPT	ELG1 DNA repair	HT1080-NT tox	HT1080 IDH1KD tx
C[n+]1cn(Cc2cc(Cl)ccc2OC(F)F)c2ccccc21	?	0	?	0	0	0
CCOc1ccc2[nH]c(=O)c(CN(Cc3ccco3)C(=O)c3cccc(F)c3)cc2c1	23µM	0	?	0	0	0
O=C(CSC1CS(=O)(=O)c2cc([N+](=O)[O-])ccc21)NNC(=O)c1ccccc1 (stereo not drawn)	21µM	0	13µM	0	0	?
COc1ccc(CCNC(=O)/C(C#N)=C/c2cccc(OCc3ccccc3)c2)cc1OC	18.4µM	?	?	?	?	0
Cc1ccccc1CN1c2ccccc2-c2nc(SCC(=O)Nc3cc(F)ccc3F)ncc2S1(=O)=O	10µM	-	?	-	-	-
COc1cccc(Nc2ccc([N+](=O)[O-])c3nonc23)c1	0	0	?	?	15µM	23µM
Cc1ccc(C2(C)NC(=O)N(CC(=O)Nc3ccc(Cl)c(S(=O)(=O)N4CCCCC4)c3)C2=O)cc1 (stereo not drawn)	18µM	0	?	?	0	0
O=C(Cn1c(=O)oc2cc(S(=O)(=O)N3CCCCC3)ccc21)NCc1ccc(Cl)cc1	7.31µM	-	9.2µM	-	-	-
COc1cc(OC)c(NC(=O)COc2ccccc2-c2nnc(-c3ccccc3)o2)cc1Cl	0	-	0	-	-	-
O=C1CCN(Cc2ccc(O)cc2)CCN1CCO	0	0	0	0	0	0
CCCc1nc(Cl)c(C#N)c2c1CCCC2	0	0	0	?	0	0
CC(=O)N1CCc2cc(S(=O)(=O)NCCC(=O)N3CCN(c4ccccn4)CC3)ccc21	?	0	0	?	0	0
CC(=O)Nc1ccc(-c2cc(C(=O)O)c3ccccc3n2)cc1	0	0	0	0	0	?
COc1ccc(O)c(/C=N/NC(=O)c2ccc(N3CCCC3=O)cc2)c1	23µM	0	13µM	0	?	23µM
O=C(NNC(=O)c1ccccc1O)c1cccc(Br)c1	?	0	?	?	0	0
CCCCn1c(SCCN2CCCCC2)nc2c1c(=O)n(C)c(=O)n2C	0	0	0	-	0	0
COc1ccc(NC(=O)C2C3C=CC4(O3)C2C(=O)N(CCN2CCCCC2)C4C(=O)NC2CCCC(C)C2C)cc1 (stereo not drawn)	0	?	0	0	0	0
COc1cc(CCC(=O)OCC(=O)Nc2ccc(C)cc2Cl)cc(OC)c1OC	0	0	0	0	0	0
O=C(CCC1CCCCC1)Nc1cccnc1	0	0	0	?	0	0
COc1cccc(NC(=S)NCCC(c2ccccc2)c2ccccc2)c1	13µM	0	21µM	0	0	0
COc1ccc(C(C(=O)NC2CCCCC2)N(C(=O)CCl)c2ccc(OC)cc2)cc1 (stereo not drawn)	1.5µM	-90	1.8µM	?	1.6µM	1.2µM
O=c1c2ccccc2ncn1-c1ccc([N+](=O)[O-])cc1Cl	0	0	0	0	0	?
